# Results reported in PubChem BioAssay (EPA / NIEHS).
# Inconclusive results are not listed. Calls of active or inactive are those of the source. Rule for the calls: active = hit-call score of the fitted dose curve at least 0.9, where 1 is the maximum; inconclusive = response in the unintended direction; inactive = score below 0.9.
# Assay: CCTE_Shafer_MEA_acute_LDH: CCTE's Lactate Dehydrogenase Assay for Cytotoxicity in the Neural Acute Assay, Shafer Lab (AID 2284086);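 note: active means LDH release rises above DMSO vehicle level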
# Description: CCTE_Shafer_MEA_acute assay is conducted using Axion Biosystems 48 well microelectrode array (MEA) plates and Maestro recording system. Each well of the MEA plate contains a grid of 16 microelectrodes embedded in the culture surface. Electrically active cells, such as neurons, can be cultured over the electrodes, and electrical activity in these cells can be recorded extracellularly. The spontaneous firing of neurons is captured from each electrode on a microsecond timescale providing both temporally and spatially precise data. […] The CCTE_Shafer_MEA_acute assay uses primary cultures of rat cortical neurons. As these cultures mature over time, neural networks develop functional activity and form cohesive networks in which electrical activity can be highly coordinated. Baseline 40-minute recordings are made on days post-plating 13 or 15, followed by a secondary 40-minute recording after chemical exposure.CCTE_Shafer_MEA_acute_LDH is a component of the CCTE_Shafer_MEA_acute assay. It measures the lactate dehydrogenase enzyme activity using spectrophotometry.Data from the assay component CCTE_Shafer_MEA_acute_LDH was analyzed into 1 assay endpoint. This assay endpoint, CCTE_Shafer_MEA_acute_LDH, was analyzed in the positive analysis fitting direction relative to DMSO as the negative control and baseline of activity. Using a type of viability reporter, gain-of-signal activity can be used to understand cell viability.
# Immediately following the 40 min recording in the presence of compounds, 50 uL of media was removed from each well and transferred to a sterile 96-well plate. This was used to determine LDH released from cells during compound exposure using a kit from Promega where absorbance was determined in a Molecular Devices VersaMax plate reader at 490 nm.
row,SMILES,outcome
1,CCCCCCCCCCO,inactive
2,NCC1(Cc2noc(=O)[nH]2)CCCCC1,inactive
3,C=CCc1ccc(O)c(OC)c1,inactive
4,O=C(O)CCCCC(=O)O,inactive
5,Nc1ccc2c(c1)C(=O)c1ccccc1C2=O,inactive
6,CN[C@H]1CC[C@@H](c2ccc(Cl)c(Cl)c2)c2ccc(S(N)(=O)=O)cc21,inactive
7,C[Si]1(C)O[Si](C)(C)O[Si](C)(C)O[Si](C)(C)O1,inactive
8,CN1CCCC1=O,inactive
9,CCOC(=O)C(C)(C)Oc1ccc(Cl)cc1,inactive
10,NS(=O)(=O)c1cc2c(cc1Cl)NCNS2(=O)=O,inactive
11,Nc1ccccc1N,inactive
12,COc1ccc(S(=O)(=O)N2C(=O)[C@@](c3ccccc3OC)(N3C[C@H](O)C[C@H]3C(=O)N(C)C)c3cc(Cl)ccc32)c(OC)c1,inactive
13,CC(C)(C)c1cc(O)c(C(C)(C)C)cc1O,inactive
14,COc1ccc2c(c1)c(CC(=O)O)c(C)n2C(=O)c1ccc(Cl)cc1,inactive
15,CNCc1cc(F)ccc1Oc1ccc(Cl)c(Cl)c1,inactive
16,CCCc1cc(=O)[nH]c(=S)[nH]1,inactive
17,c1cc(-c2ccncc2)ccn1,inactive
